Records with an inconclusive call do not appear. A call without a number means that no potency is given here. Calls of active or inactive are those of the source. Unless noted, the call rests on the fitted dose curve; in most records, active means well fitted curve in the direction sought with a large enough effect; inconclusive means small, poorly fitted or top-dose-only effect, or another doubt; inactive means no such curve, though single readings can be large; an effect the other way counts as inactive or inconclusive.
Tests used:
[1] = biological target: Estrogen receptor (Homo sapiens) (UniProt P03372); assay: qHTS assay for small molecule antagonists of estrogen receptor alpha signaling (AID 588513; active means well fitted curve in the direction sought with a large enough effect in the signal ratio, with a control signal flat, not every such curve was filed as active; the % refers to the signal ratio)
Sequence of Estrogen receptor (Homo sapiens) (P03372 whole entry, looked up): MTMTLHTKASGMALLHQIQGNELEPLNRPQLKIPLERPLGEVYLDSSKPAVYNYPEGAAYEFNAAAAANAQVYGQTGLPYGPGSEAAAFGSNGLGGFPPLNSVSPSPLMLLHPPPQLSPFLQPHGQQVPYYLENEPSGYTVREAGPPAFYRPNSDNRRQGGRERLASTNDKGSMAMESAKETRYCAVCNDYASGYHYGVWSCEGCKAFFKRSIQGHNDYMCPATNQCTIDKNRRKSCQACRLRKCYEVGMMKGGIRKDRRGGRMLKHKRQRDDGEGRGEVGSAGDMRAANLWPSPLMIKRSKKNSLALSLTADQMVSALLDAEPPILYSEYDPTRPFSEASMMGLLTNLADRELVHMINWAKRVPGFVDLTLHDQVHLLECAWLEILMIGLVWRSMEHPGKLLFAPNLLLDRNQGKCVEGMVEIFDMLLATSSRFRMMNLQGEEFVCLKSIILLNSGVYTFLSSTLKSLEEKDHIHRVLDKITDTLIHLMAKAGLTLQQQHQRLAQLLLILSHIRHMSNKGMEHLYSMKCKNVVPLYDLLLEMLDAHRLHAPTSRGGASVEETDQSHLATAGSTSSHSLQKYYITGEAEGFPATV
Summary of the method: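 ER-alpha-UAS-bla GripTite HEK 293 cells in medium with 2% charcoal/dextran-treated FBS were preincubated 4 h at 37 C, dosed with compound (1:2 titration), stimulated with 0.5nM 17-beta-estradiol for 18 h, then read by CCF4 beta-lactamase fluorescence.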

[2] = biological target: DNA dC->dU-editing enzyme APOBEC-3G (Homo sapiens) (UniProt Q9HC16); assay: qHTS for inhibitors of Vif-A3G interactions: Validation (AID 588379)
Sequence of DNA dC->dU-editing enzyme APOBEC-3G (Homo sapiens) (Q9HC16 whole entry, looked up): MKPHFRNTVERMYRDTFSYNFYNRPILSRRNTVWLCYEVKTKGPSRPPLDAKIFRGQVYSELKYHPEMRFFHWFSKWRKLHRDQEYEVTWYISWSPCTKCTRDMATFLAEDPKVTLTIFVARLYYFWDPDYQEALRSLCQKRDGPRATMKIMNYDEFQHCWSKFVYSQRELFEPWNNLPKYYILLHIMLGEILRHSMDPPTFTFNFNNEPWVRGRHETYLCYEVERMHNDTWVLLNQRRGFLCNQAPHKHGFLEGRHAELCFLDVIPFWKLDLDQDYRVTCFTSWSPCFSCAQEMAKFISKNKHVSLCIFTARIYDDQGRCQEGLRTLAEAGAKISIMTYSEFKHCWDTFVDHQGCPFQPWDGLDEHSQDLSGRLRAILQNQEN
Summary of the method: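 Yellow fluorescence (Ex 488, Em 500-530) of Vif-coexpressing HeLa A3G-eYFP cells, scanned by Acumen cytometer, reports blocked A3G degradation. Cells plated at 700/well overnight at 37 deg C before compound addition, then a further overnight compound incubation at 37 deg C.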

[3] = Inducers of the Endoplasmic Reticulum Stress Response (ERSR) in human glioma: Validation (AID 504836)
Summary of the method: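 Stably transfected U87-MG glioma cells carrying a GRP78-based luciferase sensor; 16 h compound incubation. Luminescence end-point read 10 min after Bright-Glo addition at room temperature.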

[4] = qHTS for Inhibitors of ATXN expression: Validation (AID 588378); further: series mostly up to about 57 µM; nearly all actives have a fitted effect of over 75% in size
Summary of the method: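 Luminescence from an ATXN2-FFLuc reporter in HEK293 cells served as read-out after 24 h compound treatment at 37 degrees C; CellTiter-Fluor fluorescence was recorded first to assess viability.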

[5] = biological target: Ubiquitin carboxyl-terminal hydrolase 1 (Homo sapiens) (UniProt O94782); assay: Inhibitors of USP1/UAF1: Pilot qHTS (AID 504865);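 further: rhodamine fluorescence freed from ubiquitin-rhodamine substrate followed over time; top concentration of the series differs between compounds; nearly all actives have a fitted effect of over 35% in size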
Sequence of Ubiquitin carboxyl-terminal hydrolase 1 (Homo sapiens) (O94782 whole entry, looked up): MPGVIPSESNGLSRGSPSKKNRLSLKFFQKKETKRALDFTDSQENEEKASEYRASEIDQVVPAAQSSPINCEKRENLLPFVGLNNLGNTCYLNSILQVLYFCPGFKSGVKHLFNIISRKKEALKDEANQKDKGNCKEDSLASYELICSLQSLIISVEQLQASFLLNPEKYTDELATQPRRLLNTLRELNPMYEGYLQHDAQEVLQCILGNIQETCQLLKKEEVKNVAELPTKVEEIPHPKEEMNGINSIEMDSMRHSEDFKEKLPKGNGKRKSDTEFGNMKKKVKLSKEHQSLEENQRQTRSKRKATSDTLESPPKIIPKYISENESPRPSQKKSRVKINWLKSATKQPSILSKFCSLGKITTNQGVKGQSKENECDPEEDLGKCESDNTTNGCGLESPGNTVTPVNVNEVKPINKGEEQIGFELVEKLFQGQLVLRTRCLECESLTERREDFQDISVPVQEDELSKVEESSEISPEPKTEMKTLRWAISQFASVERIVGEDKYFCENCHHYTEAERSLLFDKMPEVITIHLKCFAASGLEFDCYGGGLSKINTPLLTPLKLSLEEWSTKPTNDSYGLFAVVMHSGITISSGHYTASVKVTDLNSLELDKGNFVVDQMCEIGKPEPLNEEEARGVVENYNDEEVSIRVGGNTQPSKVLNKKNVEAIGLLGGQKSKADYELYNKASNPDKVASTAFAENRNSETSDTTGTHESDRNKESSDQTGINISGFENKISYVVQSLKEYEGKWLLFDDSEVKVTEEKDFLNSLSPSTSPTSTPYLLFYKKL
Summary of the method: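 USP1/UAF1 complex (1nM) preincubated with compound 15 min at room temperature, then Ub-Rho substrate (150nM final) added. Fluorescence read kinetically at 480/540 nm, 6 reads every 60 seconds. Buffer: 50mM HEPES pH 7.8, 0.5mM EDTA, 0.1 mg/ml BSA, 1mM TCEP, 0.01% Tween-20.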

C=CC(=O)NCNC(=O)C=C
Potency [1]: inactive

CCCCCC[C@H]1C(=O)O[C@H](C)[C@H](NC(=O)c2cccc(NC=O)c2O)C(=O)O[C@@H](C)[C@@H]1OC(=O)CC(C)C
outcome [2]: inactive

O=[N+]([O-])c1c(Cl)c(Cl)cc(Cl)c1Cl
Potency [1]: inactive

c1ccc2occc2c1
Potency [1]: inactive

CC(C)(O)C(=O)Nc1ccc([N+](=O)[O-])c(C(F)(F)F)c1
Potency [1]: inactive

CCn1cc(C(=O)O)c(=O)c2cc3c(cc21)OCO3
Potency [3]: inactive

C[N+]1(C)C2CC(OC(=O)[C@H](CO)c3ccccc3)CC1C1OC12 (stereo partly specified)
Potency [3]: inactive
Potency [4]: inactive

OCCCBr
Potency [1]: inactive

O=S(=O)(c1ccc(Cl)cc1)c1ccc(Cl)cc1
Potency [1]: inactive

COc1cc2c(cc1O)CC[C@@H]1[C@@H]2CC[C@]2(C)[C@@H](O)CC[C@@H]12
Potency [3]: inactive

CS(=O)(=O)Nc1ccc([N+](=O)[O-])cc1Oc1ccccc1
Potency [3]: inactive

O=C(O)COc1nc(Cl)c(Cl)cc1Cl
Potency [1]: inactive

CCOCCOC(C)=O
Potency [1]: inactive

COc1ccc(C(=O)c2c(C)n(CCN3CCOCC3)c3cc(I)ccc23)cc1
outcome [2]: inactive

C[C@]12C[C@H](O)[C@H]3[C@@H](CCC4=CC(=O)CC[C@@]43C)[C@@H]1CC[C@@H]2C(=O)CO
Potency [3]: inactive

O=C(Nc1ccccc1-c1ccc(Cl)cc1)c1cccnc1Cl
Potency [1]: inactive

c1cc2ccc3cccc4ccc(c1)c2c34
Potency [1]: inactive

CCCCC(CC)COC(=O)c1ccccc1C(=O)OCC(CC)CCCC (stereo unspecified)
Potency [1]: inactive

O=[N+]([O-])c1c2ccccc2cc2ccccc12
Potency [1]: inactive

CCOC(=O)c1cncn1[C@H](C)c1ccccc1
outcome [2]: inactive

O=S(=O)(O)C(F)(F)C(F)(F)C(F)(F)C(F)(F)F
Potency [1]: inactive

CCCN1CCO[C@@H]2c3cc(O)ccc3OC[C@@H]21
Potency [5]: inactive
outcome [2]: inactive

Nc1ccc(Cl)cc1
Potency [1]: inactive

C[C@H]1CCCC=CC2C[C@H](O)C[C@@H]2[C@H](O)C=CC(=O)O1 (stereo partly specified)
outcome [2]: inactive
